Abeta rescue: restores growth of yeast expressing A-beta42 peptide; AID 1347071; Potency, µM (doses to about 46.1 µM), usual class: activators; 410,000 compounds, 0.063% hits; yeast expressing A-beta42, growth rescue, OD600, 48 h; response scale: 0% DMSO, 100% iron-clioquinol control; further: nearly all actives have a fitted effect of over 55% in size
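Yeast growth medium received pinned compounds, then yeast cells expressing toxic A-beta were added; plates incubated at 30 C for 48 hr. Growth read as absorbance at 600 nm, normalized to DMSO and equimolar FeCl3 plus clioquinol controls.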
aSyn rescue: inhibitors of alpha-synuclein toxicity in yeast; Yeast expressing alpha-synuclein, growth rescue, BacTiter-Glo, 24 h; Potency, µM (highest dose often 46.1 µM), for inactives: top-dose growth rescue (activation), actives largely listed as activators; 370,000 compounds, 0.14% hits; AID 652106; further: % of control where 0% means no effect; nearly all actives have a fitted effect of over 65% in size
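Rescue of yeast growth: cells expressing toxic alpha-synuclein, induced in galactose at OD600 0.02, incubated with compound 24 h at 30 C. ATP luminescence quantified growth; inhibitors of toxicity appear as activators.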
FUS yeast rescue: FUS proteinopathy suppression in yeast; 390,000 compounds, 0.24% hits; Potency, µM (top dose mostly 76.6 µM), most hits filed as activators; AID 1347120; S. cerevisiae FUS-expressing, growth rescue, OD600, 24 h;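 further: plate controls were DMSO vehicle for no effect and reference control for full effect; nearly all actives have a fitted effect of over 55% in size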
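Galactose (2%) drives FUS expression in yeast precultured in raffinose; seeding density OD 0.005. Test compounds incubated 24hr at 30C and 99% humidity before absorbance at 600 nm was measured.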
TDP-43 yeast inh: rescues yeast growth from TDP-43 toxicity; TDP-43 expressing yeast growth rescue, BacTiter-Glo, 24 h; Potency, µM (titrated, usually from 46.1 µM), for inactives: top-dose growth rescue (activation), most hits filed as activators; 410,000 compounds, 1.8% hits; further: % of control where 0% means no effect; nearly all actives have a fitted effect of over 50% in size
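Yeast cells expressing TDP-43 under galactose induction are exposed to compounds for 24 hr at 30 deg C. BacTiter-Glo luminescence measures growth, so protective compounds score as activators.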
Mito fusion yeast: mitochondrial division inhibition or fusion activation; S. cerevisiae fusion-defective mutant growth rescue, CellTiterGlo 48 h; Potency, µM (series often up to 46.1 µM), inactives show top-dose growth rescue (activation), usual class: activators; 320,000 compounds, 0.23% hits; further: % of control where 0% means no effect; nearly all actives have a fitted effect of over 45% in size
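Luminescent cell viability in 1536-well qHTS format served as the measure of rescued growth in ts fusion-mutant S. cerevisiae cultured on non-fermentable YPEG for 48 hours at 37C.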
Starred values were filed as active, the others as inactive; i = inactive; ? = inconclusive; / = not tested or not shown; [ ] = dose if it differs, or a comment. The list is not random: actives were taken first. Their share in the collection is about 2.2%. The call rests on the fitted dose curve; in most records, active means well fitted curve in the direction sought with a large enough effect; inconclusive means small, poorly fitted or top-dose-only effect, or another doubt; inactive means no such curve, though single readings can be large; an effect the other way counts as inactive or inconclusive. Potency means the concentration at half of the fitted maximal effect.

SMILES	Abeta rescue	aSyn rescue	FUS yeast rescue	TDP-43 yeast inh	Mito fusion yeast
COc1ccc(-c2noc(CSc3nc(N)cc(=O)[nH]3)n2)cc1OC	i	/	i	4%	0%
CC(=O)Nc1nc(-c2ccc(Cl)cc2)nc(C)c1C(C)=O	i	0%	i	35µM*	-8%
CCOc1ccc(C2C=C(c3ccc(F)cc3)Nc3ncnn32)cc1 (stereo not drawn)	i	-2%	i	8%	14%
CC(/C=N/n1c(-c2cc(C)[nH]n2)n[nH]c1=S)=C\c1ccccc1	i	-1%	i	0%	1%
Nc1cc(-c2cccc(Br)c2)nn1Cc1ccccc1	i	13%	/	?	3%
COc1ccccc1C1CC(c2c(-c3ccccc3)c3cc(Cl)ccc3[nH]c2=O)=NN1S(C)(=O)=O (stereo not drawn)	i	-1%	?	-2%	6%
Cc1ccc(O)c(-c2cc3ccccc3[nH]2)c1	i	-5%	i	3.2µM*	16%
Cc1cc(C)c2c(n1)sc1c(=O)n(-c3cc(Cl)ccc3C)nnc12	i	/	i	11%	/
S=C1NC2(CCCCCC2)N=C1c1ccccc1	5µM*	7%	i	?	7%
Cc1ccccc1OCC(=O)NNC(=S)NC(=O)c1ccccc1[N+](=O)[O-]	i	0%	i	0%	-9%
CCCCCCCCOc1ccc(C(=O)O)cc1	i	6%	i	15%	13µM*
CCn1c(SCC(=O)Nc2nc(-c3ccc(C)cc3)cs2)nnc1-c1ccccc1	i	-12%	i	-3%	-1%
Cc1cccc(NC(=O)C2CCCN(S(=O)(=O)c3cccc4nonc34)C2)c1C (stereo not drawn)	i	/	i	7%	/
COc1cc2oc3ccc(C#Cc4ccc(N)cc4)cc3c(=O)c2cc1OC	i	4%	i	5%	/
CCOc1ccccc1CNC(=O)c1ccc(Cn2c(=O)c3cccn3c3cccnc32)cc1	i	/	i	21%	/
Cc1cc(NS(=O)(=O)c2ccc(NC(=O)CSc3nnc(-c4cnccn4)n3-c3ccccc3)cc2)nc(C)n1	/	/	i	/	/
OC(Cn1cncn1)(c1ccc(F)cc1)c1ccc(Cl)cc1 (stereo not drawn)	i	28%	i	?	7.1µM*
C=Cc1ccc(CC2(C)C(=O)Nc3c(Cl)cccc32)cc1 (stereo not drawn)	i	10µM*	i	-37%	/
COc1ccc(CNC(=O)c2nn(-c3ccccc3C)nc2CO)cc1	i	/	i	?	/
COc1ccc(C(=O)NCCc2sc(-c3cccc(F)c3)nc2C)cc1	i	/	?	22µM*	/
Cc1ccc2nc(-c3ccccc3Cl)cc(C(=O)Nc3cc(C)on3)c2c1	i	9%	i	18µM*	21%
CCCCOC(=O)CCN1C(=O)/C(=C/c2ccccc2)SC1=S	/	/	i	/	/
O=C(COc1ccccc1)N1CCN(c2ncnc3c2cnn3-c2ccccc2)CC1	i	9%	i	14µM*	11%
Cc1noc(C)c1COc1ccc(C(=O)N2CCN(c3cccc(Cl)c3)CC2)cc1	i	10%	i	22µM*	-12%
CCOC(=O)CC[C@@]1(C(=O)OCC)C[C@@H](CC(=O)NCc2ccc(C)o2)C(=O)N2CCCC=C21	/	/	i	/	/
SMILES	Abeta rescue	aSyn rescue	FUS yeast rescue	TDP-43 yeast inh	Mito fusion yeast
CN(C)c1ccc(C=Nc2ccc(/C=C3\C=Cc4ccccc43)cc2)cc1	/	-33%	/	/	/
CCOC(=O)c1ccc(NS(=O)(=O)c2ccc(SC)cc2)cc1	i	20%	?	?	20µM*
CC(Cc1cccs1)NC(=S)Nc1ccc(F)cc1 (stereo not drawn)	13µM*	0%	i	-18%[0.397 µM]	1%
COc1ccc(-c2nc3ccc(NC(=O)CO)cc3c(=O)n2Cc2cccc(Cl)c2)cc1COc1ccc(NC(C)=O)cc1	/	5%	/	/	/
O=C(Nc1cccc(C(F)(F)F)c1)c1cccc2c(-c3cccnc3)coc12	i	-1%	i	16µM*	/
NC(=S)N=Nc1c(O)n(Cc2ccccc2)c2ccccc12	i	-7%	i	-16%	-5%
O=C(Nc1cccc(C(F)(F)F)c1)c1ccc(Cn2cc(Br)cn2)o1	i	-12%	i	13µM*	-1%
CCN(CC)C(=O)[C@H]1C[C@H](CC(=O)NCC23CC4CC(CC(C4)C2)C3)C(=O)N2CCc3c([nH]c4cc(-c5ccco5)ccc34)[C@]12C	i	1%	i	20%	/
CC(=O)NC1=C(C#N)CCC1	/	-13%	/	/	/
CCOC(=O)[C@]12CCC=C1N(CCC1=CCCCC1)C(=O)[C@H](CC(=O)NCCCOC)C2	i	-3%	i	22%	/
COc1ccc(F)cc1S(=O)(=O)n1nnc2ccccc21	i	?	?	10µM*	0%
COc1ccccc1N1CCN(C(=O)c2cc3c(=O)n4ccccc4nc3s2)CC1	i	8%	i	20µM*	-6%
COc1ccccc1NC(=O)CSc1nnc(-c2cccc(Cl)c2)o1	i	/	i	18µM*	/
Cc1ccc2c(c1)c(C)c(C)n2CC(O)Cn1nnc2ccccc21 (stereo not drawn)	10µM*	?	?	?	-10%
O=C(COc1ccccc1[N+](=O)[O-])N1CCC(c2nc3ccccc3o2)CC1	i	/	i	?	/
Cc1ccc(CCNS(=O)(=O)c2ccc(C)cc2)cc1	i	/	i	16µM*	8%
Fc1ccc(Cn2c(-c3cccc(Br)c3)nc3ccccc32)cc1	i	/	i	22µM*	/
O=C(NCc1ccc2c(c1)CCN2C(=O)c1ccccc1)c1cc2ccccc2[nH]1	i	/	i	5%	/
COc1cccc(C(C)(O)c2nc(-c3cccc(C(C)C)c3)cs2)c1 (stereo not drawn)	i	-18%	?	18µM*	/
CC1CCN(S(=O)(=O)N2CCC(C(=O)NCc3ccccc3Cl)CC2)CC1	i	/	i	24%	/
CN1/C(=C/C(=O)COC(=O)C2COc3ccccc3O2)C(C)(C)c2ccccc21 (stereo not drawn)	i	2%	i	32µM*	/
COc1cc(OC)c(OC)cc1/C=C/c1cc[n+](C)c2ccccc12	/	-15%	/	/	/
Cc1nc(C(=O)NNC(=O)c2ccc(Cl)cc2)cs1	i	2%	i	-2%	7%
CCc1ccc(N/C(SC)=C(/C#N)C(N)=O)cc1	i	1%	i	7%	5%
CC(=O)c1cccc(NC(=O)c2c(C)nn(-c3ccccc3)c2Cl)c1	i	-15%	/	17%	7%
O=C1CC(c2ccc(F)cc2)CC2=C1C=Nc1ccccc1N2 (stereo not drawn)	i	-3%	i	22µM*	9%
CCOc1ccc(C2C(C(=O)Nc3ccccc3C)=C(C)Nc3nnnn32)cc1 (stereo not drawn)	i	/	i	0%	/
COc1ccc(-c2csc(C(C)(O)c3ccc(F)c(F)c3)n2)cc1OC (stereo not drawn)	i	9%	i	22µM*	/

High-throughput results from PubChem BioAssay.
